Screening results from PubChem.
TIM10 inh: growth inhibitors of TIM10 yeast strain; hit rate 1.4% among 330,000; inhibition, % at 10 µM; S. cerevisiae TIM10 strain growth, BacTiter-Glo luminescence, 24 h; AID 463195;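 active = inhibition of 40% or more at the single tested concentration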;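 also: wild-type TIM10 isogenic control strain grown at permissive 25 °C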
tim10-1 inh: tim10-1 yeast growth inhibition; inhibition, % at 20 µM; hit rate 2.2% among 330,000; S. cerevisiae tim10-1 ts strain growth, BacTiter-Glo, 24 h;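 active = inhibition of at least 40%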;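 also: mutant grown at 25 °C; 0% = DMSO wells with yeast and 100% = wells holding no yeast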
PfHsp90 set2: growth inhibition of yeast expressing Plasmodium Hsp90; S. cerevisiae expressing PfHsp90, BacTiter-Glo ATP, 48 h; yeast lacking PDR1 and PDR3 efflux regulators; AID 504621; inhibition, % at 9.4 µM; hit rate 0.32% among 310,000;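 active = every replicate shows inhibition above about 80%, whatever the replicate mean, limit read from the data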;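 also: 0% = DMSO neutral controls and 100% = 20 µM radicicol positive controls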
SKKanGAS inh: SKKanGAS growth inhibition | S. pyogenes SKKanGAS, kanamycin growth, BacTiter-Glo, 6 h | inhibition, % at 7.5 µM | hit rate 1.3% among 300,000 | AID 1662;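 active = mean replicate score, as percent of positive control median, at least 50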;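 also: strain carries kanamycin resistance gene driven by streptokinase promoter and grows in 40 µg/ml kanamycin; loss of luminescence reflects streptokinase promoter inhibition or plain growth inhibition; 0% = median of DMSO wells and 100% = positive control at its reference dose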
tim23-1 inh: tim23-1 yeast growth inhibition; S. cerevisiae tim23-1 growth, BacTiter-Glo luminescence, 24 h; AID 463212; inhibition, % at 20 µM; hit rate 1.3% among 330,000;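 active = growth inhibition of the mutant yeast at or above 50%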;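 also: temperature-sensitive mutant grown at 25 °C; plate controls were DMSO-treated mutant yeast for no effect and medium wells lacking yeast for full effect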
NLRP3 yeast inh: NALP3 inhibition in yeast; inhibition, % at 10 µM; hit rate 0.39% among 330,000; Yeast reconstituted NLRP3/ASC/caspase-1, beta-gal luminescence, 24 h;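 active = inhibition of 50% or more; inactive = inhibition below 50%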;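 also: plate controls were induced DMSO wells for no effect and uninduced yeast grown without galactose for full effect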
NALP3 confirm: confirmation of NALP3 inhibitors in yeast. inhibition, % at 10 µM. AID 435006. yeast expressing human NALP3, luminescence. shares compounds with NLRP3 yeast inh. hit rate 81% among 1,300; in the data active = inhibition above about 48%
Casp1-ASC yeast: counter-screen for NALP3 inhibitors: yeast caspase-1-ASC | shares compounds with NLRP3 yeast inh | yeast expressing Caspase-1-ASC, luminescence counter screen | hit rate 66% among 1,000 | inhibition, % at 10 µM
NALP3 retest: retest-confirmed inhibitor of NALP3 in yeast; shares compounds with NLRP3 yeast inh; yeast expressing human NALP3, luminescence read-out; inhibition, % at 10 µM; hit rate 53% among 1,000
* marks the source's active call; other numbers are inactive results; . = no result given. An excerpt weighted towards active compounds, which were near 4.6% of everything screened. Rule as the data show it, unless noted: active = inhibition above about 50%; inactive = the rest.

SMILES | TIM10 inh | tim10-1 inh | PfHsp90 set2 | SKKanGAS inh | tim23-1 inh | NLRP3 yeast inh | NALP3 confirm | Casp1-ASC yeast | NALP3 retest
O=C(c1cc(-c2ccc(Br)cc2)on1)N1CCc2ccccc2C1 | -6 | -4 | -14 | -7 | -3 | -14 | . | . | .
CCN(CC)C(=O)COCc1cc(-c2ccc3c(c2)OCO3)on1 | -12 | 18 | 0 | -3 | 4 | 11 | . | . | .
COc1ccc(C2CC2/C(=N/O)c2ccccc2)cc1 (centres undefined) | -11 | 17 | -31 | -18 | 15 | 19 | . | . | .
COc1ccc(S(=O)(=O)N2CCN(c3nc(C)cc(C)n3)CC2)cc1 | 5 | 33 | -23 | 0 | 34 | 53* | 65* | 63* | 58*
COc1ccc(C(=O)CCNc2ccc(F)cc2)cc1 | -30 | -29 | 5 | -9 | -4 | 57* | 31 | . | .
COC(=O)c1ccccc1NC(=O)C1CCCN(S(=O)(=O)c2ccc(OC)cc2)C1 (centres undefined) | -16 | 26 | 18 | -12 | 40 | 64* | 77* | 63* | 60*
Cc1ccc(C(C)C)c(Oc2nnnn2-c2ccccc2)c1 | 9 | -5 | -12 | -9 | 27 | -91 | . | . | .
CCOc1ccc(C2=NNC(c3cccs3)=Nc3ccc(OC)cc32)cc1OCC | 33 | 12 | -29 | 29 | 0 | 3 | . | . | .
COc1cc(CCC(=O)NNC(=O)c2ccc(C)cc2)cc(OC)c1OC | -9 | 12 | 0 | -1 | -1 | 5 | . | . | .
COc1ccccc1CNC(=O)[C@H](Cc1c[nH]c2ccccc12)NC(=O)[C@@H]1Cc2ccccc2CN1 | 2 | -2 | -18 | 10 | -3 | -3 | . | . | .
CCc1ccc2oc(-c3ccc(OC)cc3)cc(=Nc3c(C)n(C)n(-c4ccccc4)c3=O)c2c1 | 11 | -9 | -29 | 8 | 36 | 53* | 42 | 54* | 43
CN(CC(=O)N1CCc2ccccc2C1)c1ccccc1 | 2 | -5 | -3 | . | 12 | 55* | 43 | 45 | 55*
CCCC(=O)Nc1ccc(C2C(=O)c3ccccc3C2=O)cc1 | 14 | 25 | -7 | -1 | 20 | 14 | . | . | .
CN(C)C(CNC(=O)c1cc2ccccc2o1)c1ccco1 (centres undefined) | -5 | -4 | 16 | . | -13 | 7 | . | . | .
CCCSc1ccc([C@H]2N[C@@](C)(C(=O)OC)[C@H]3C(=O)N(C)C(=O)[C@@H]23)cc1 | -5 | 1 | -8 | -7 | 4 | 51* | 48 | 16 | 16
C/C(=N\NC(=S)NCCc1ccccc1)c1ccc(Cl)cc1Cl | 31 | 22 | -1 | 91* | 34 | 58* | 39 | 77* | 58*
Cn1cccc1-c1nc2ccccc2n1Cc1ccccc1 | 30 | 39 | -3 | -5 | 20 | -108 | -15 | . | .
CCOc1ccccc1NC(=O)c1cc(=O)[nH]c2ccc(S(=O)(=O)N3CCOCC3)cc12 | 12 | -5 | -14 | . | 4 | 14 | . | . | .
CN(C)CCCNCCCNC(=O)/C(=N\O)c1ccccc1 | -14 | -16 | 0 | -1 | 0 | 6 | . | . | .
Cc1cc(/C=C(\C#N)C(=O)NCc2ccco2)c(C)n1-c1ccc(C(=O)O)cc1 | -5 | 9 | 12 | 10 | 19 | 6 | . | . | .
Nc1c(-c2ccccc2)cnn1-c1cccc(C(F)(F)F)c1 | -41 | -25 | 5 | 21 | -16 | 60* | 62* | 62* | 53*
O=C(C1CCN(S(=O)(=O)c2ccc(Br)s2)CC1)N1CCc2ccccc21 | -2 | 31 | -20 | 23 | 42 | 55* | 64* | 61* | 43
CC1CCc2c(C(=O)Nc3ccc(N4CCOCC4)cc3)csc2C1 (centres undefined) | 11 | 18 | 14 | -6 | 11 | 69* | 53* | 64* | 52*
COc1ccc(Cl)cc1NC(=O)COC(=O)C1=NNC(=O)CC1 | 4 | -7 | 4 | . | -8 | -1 | . | . | .
Cc1ccc2c(c1)C(CCN)C(=O)N2Cc1ccccc1 (centres undefined) | -2 | 11 | 23 | 1 | 19 | 51* | 68* | 52* | 51*
SMILES | TIM10 inh | tim10-1 inh | PfHsp90 set2 | SKKanGAS inh | tim23-1 inh | NLRP3 yeast inh | NALP3 confirm | Casp1-ASC yeast | NALP3 retest
CCN1CCN(C(=O)c2cn(CCOC)c(=O)c3c2c2ccccc2n3C)CC1 | 2 | 6 | 23 | -6 | -12 | 0 | . | . | .
O=C1c2ccsc2SCCN1Cc1ccccc1Cl | -13 | 3 | 6 | 8 | 3 | 51* | 57* | 44 | 47
CCOc1ccc(C(=O)c2cc([N+](=O)[O-])ccc2Cl)cc1 | -17 | 2 | 22 | 4 | 30 | 67* | 67* | 72* | 69*
CCCN1CCN(c2ncnc3scc(C4COc5ccccc5O4)c23)CC1 (centres undefined) | 1 | 31 | -11 | 1 | 24 | -4 | . | . | .
COc1ccc(C(C(=O)Nc2ccc(C(C)C)cc2)N(Cc2ccco2)C(=O)CC2NC(=O)NC2=O)cc1 (centres undefined) | 1 | 7 | -27 | 3 | 16 | 0 | . | . | .
CCOC(=O)C1CCCN(S(=O)(=O)c2ccc(Cl)nc2)C1 (centres undefined) | -5 | 2 | 42 | -10 | 20 | 19 | . | . | .
CCN(CC)CCNC(=O)c1cc2c(s1)-c1ccccc1SC2 | 8 | -56 | -3 | -9 | -1 | 10 | . | . | .
Cc1ccc(NC2=NC(c3ccc(F)cc3)n3c(nc(C)cc3=O)N2)cc1 (centres undefined) | 4 | -10 | -6 | 5 | 5 | -4 | . | . | .
O=C(NCCN1CCOCC1)c1ccc(Cl)c([N+](=O)[O-])c1 | -5 | -16 | 22 | 9 | -12 | 22 | . | . | .
COc1ccc(CN2C[C@H]3CCCN3c3cc(Br)ccc3S2(=O)=O)cc1 | 6 | 21 | 2 | . | 41 | . | . | . | .
Cc1ccc2c(c1)c1c(n2C)C(=O)CCC1 | -1 | -3 | -2 | 1 | 4 | 54* | 56* | 63* | 52*
CC(C)N1CCC(N2CCN(Cc3cc4c(cc3Cl)OCO4)CC2CCO)CC1 (centres undefined) | -23 | 1 | 3 | -5 | 7 | -2 | . | . | .
CCCN1CCN(S(=O)(=O)c2ccc3c(c2)NC(=O)C(C)S3)CC1 (centres undefined) | 1 | -11 | -15 | 2 | -4 | 10 | . | . | .
CCOC(=O)Cc1csc(NC(=O)c2cc(C)c(C)s2)n1 | -34 | -26 | -3 | . | 12 | 65* | 60* | 79* | 63*
Cc1sc2ncnc(N3CCOCC3)c2c1C | 11 | 17 | 8 | 5 | 8 | 15 | . | . | .
CCOC(=O)Cc1csc(NC(=O)c2ccc(Cl)s2)n1 | -14 | -12 | 27 | -4 | 41 | 63* | 73* | 75* | 71*
CCOC(=O)CSc1c(-c2ccc(Cl)cc2)[nH]c2ccccc12 | 37 | 25 | 0 | -5 | 27 | 14 | . | . | .
CC(=O)Nc1ccc(NC(=O)c2nc(S(=O)(=O)Cc3ccccc3)ncc2Cl)cc1 | 5 | 0 | -21 | 12 | 12 | 5 | . | . | .
